Values of other authors as cited in PubChem BioAssay AID977610.
The whole screen tested about 3,600 compounds, of which about 3,600 (100%) were called active. The limit is not given here; nearly all actives have Ki up to about 18000 µM. The set was probably picked from earlier hits. Some of the results follow.

Assay: PubChem AID 977610
Settings: PDB protein-ligand complexes, literature Ki

## C[C@@H](O[P+](O)(O)O)C(=O)O
protein: PHOSPHO-2-DEHYDRO-3-DEOXYHEPTONATE ALDOLASE DAH7PS, PDB entry 4umb
  Ki: 99 µM (active)

## C[C@H](O[P+](O)(O)O)C(=O)O
protein: PHOSPHO-2-DEHYDRO-3-DEOXYHEPTONATE ALDOLASE DAH7PS, PDB entry 4umc
  Ki: 360 µM (active)

## H-SRFPTSII-OH
protein: CFTR Associated Ligand (CAL) domain, PDB entry 4joj
  Ki: 110 µM (active)

## H-SRVPTSII-OH
protein: CFTR Associated Ligand (CAL) PDZ domain, PDB entry 4jog
  Ki: 190 µM (active)

## H-NSRYPTSII-OH
protein: CFTR Associated Ligand (CAL) PDZ domain, PDB entry 4jok
  Ki: 85.3 µM (active)

## H-RLPTSII-OH
protein: CFTR Associated Ligand (CAL) PDZ domain, PDB entry 4jof
  Ki: 68 µM (active)

## CC(C)(C)NC(=O)[C@@]1(c2c(C(=O)O)[nH]c3cc(Cl)ccc23)N2C(=O)[C@]21c1ccc(OCc2ccc(Cl)cc2)cc1
protein: E3 ubiquitin-protein ligase Mdm2, PDB entry 4mdn
  Ki: 0.6 µM (active)

## CC(C)(C)NC(=O)[C@@H]1C[C@@H]2CCCC[C@@H]2CN1C[C@@H](O)[C@H](C[C@@H]1C=CCCC1)NC(=O)[C@H](CC(N)=O)NC(=O)C1=CCc2ccccc2N1
protein: Protease PRG48T/L89M, PDB entry 4qgi
  Ki: 125 µM (active)

## Nc1nc2c(ncn2[C@H]2CN(C(=O)C[P+](O)(O)O)C[C@H]2O)c(=O)[nH]1
protein: Xanthine phosphoribosyltransferase, E. coli XGPRT, PDB entry 4jls
  Ki: 2.2 µM (active)

## Nc1nc2c(ncn2[C@H]2CCN(C(=O)C[P+](O)(O)O)C2)c(=O)[nH]1
protein: Xanthine phosphoribosyltransferase, E. coli XGPRT, PDB entry 4jit
  Ki: 0.23 µM (active)

## Nc1nc2c(ncn2CC(COC[P+](O)(O)O)COC[P+](O)(O)O)c(=O)[nH]1
protein: hypoxanthine-guanine phosphoribosyltransferase, PDB entry 4ijq
  Ki: 0.03 µM (active)

## O=C(O)CC1(CC(=O)N2CCN(C(c3ccccc3)c3ccccc3)CC2)CCCC1
protein: Dehydrosqualene synthase, PDB entry 3tfn
  Ki: 0.27 µM (active)

## CO[C@H]1CC[C@H](OC)[C@@H](NC(=O)CN2CCN(Cc3ccc4c(c3)OCO4)CC2)C1
protein: E. coli beta-Glucuronidase, PDB entry 4jhz
  Ki: 0.957 µM (active)

## NCCCC[C@H](NC(=O)Cc1ccc(Cl)c(Cl)c1)C(=O)N[C@@H](CCCCN)C(=O)NCC1CCC(NC(N)N)CC1 (some centres not stated)
protein: SERINE PROTEASE SUBUNIT NS2B, SERINE PROTEASE NS3, PDB entry 2yol
  Ki: 0.13 µM (active)

## Cn1nc(N)c2c[n+]([C@@H]3O[C@H](CO[P+](O)(O)O)[C@@H](O)[C@H]3O)c3nc[nH]c1c23
protein: Deoxyribonucleoside 5'-monophosphate N-glycosidase (D69N mutation), PDB entry 4fyh
  Ki: 14 µM (active)

## N#Cc1cccc(Cn2cc(NC(=O)c3n[nH]c4ccccc34)cn2)c1
protein: Tyrosine-protein kinase ITK, PDB entry 4pp9
  Ki: 0.043 µM (active)

## CCc1[nH]c2nc(Oc3cncnc3)nc(N3C[C@@H]4C(N)[C@@H]4C3)c2c1Cl (some centres not stated)
protein: DNA gyrase subunit B, PDB entry 4gee
  Ki: 0.001 µM (active)

## COc1ccc(OCCN2C[C@H]([C@@H](O)CO)[C@H]3CCC[C@@H](C2=O)N3S(=O)(=O)c2cc(Cl)cc(Cl)c2)cc1OC
protein: Peptidyl-prolyl cis-trans isomerase FKBP51, PDB entry 4w9o
  Ki: 0.017 µM (active)

## COc1ccc(OCCN2C[C@H]([C@H](O)CO)[C@H]3CCC[C@@H](C2=O)N3S(=O)(=O)c2cc(Cl)cc(Cl)c2)cc1OC
protein: Peptidyl-prolyl cis-trans isomerase FKBP51, PDB entry 4w9p
  Ki: 0.016 µM (active)

## O=C(O)c1cc2[nH]c3ccccc3c2cc1Cl
protein: E. coli sliding clamp, DNA polymerase III subunit beta, PDB entry 4n99
  Ki: 216 µM (active)

## Cc1ccc(CSc2nc3c(c(=O)[nH]2)CCC3)cc1
protein: Matrix metalloproteinase-13, PDB entry 4l19
  Ki: 0.8 µM (active)

## O=c1ccn([C@@H]2O[C@H](CO)[C@@H](O)[C@H](O)[C@H]2O)c(=O)[nH]1
protein: Glycogen phosphorylase, muscle form, PDB entry 3t3d
  Ki: 12.4 µM (active)

## Cc1cc(=O)[nH]c(=O)n1[C@@H]1O[C@H](CO[P+](O)(O)O)[C@@H](O)[C@H]1O
protein: Orotidine 5'-phosphate decarboxylase, PDB entry 3wjw
  Ki: 134 µM (active)

## O=c1ccn([C@@H]2O[C@H](CO)[C@@H](O[P+](O)(O)O)[C@H]2O)c(=O)[nH]1
protein: bovine seminal ribonuclease, PDB entry 1n3z
  Ki: 63.2 µM (active)

## N#C[C@H]1CC(=O)NC(=O)N1[C@@H]1O[C@H](CO[P+](O)(O)O)[C@@H](O)[C@H]1O
protein: Mt orotidine 5'-monophosphate decarboxylase (OMPDC) K72A mutant, PDB entry 2zz2
  Ki: 29 µM (active)

## O=c1cnn([C@@H]2O[C@H](CO[P+](O)(O)O)[C@@H](O)[C@H]2O)c(=O)[nH]1
protein: Methanothermobacter thermautotrophicus ODCase mutant K42A, PDB entry 1km3
  Ki: 12.4 µM (active)
protein: orotidine 5'-monophosphate decarboxylase from Saccharomyces cerevisiae (D91N), PDB entry 3gdt
  Ki: 0.064 µM (active)

## O=c1ccn([C@@H]2O[C@H](CO[P+](O)(O)O)[C@@H](O)[C@H]2O)c(=O)[nH]1
protein: D312N mutant of human orotidyl-5'-monophosphate decarboxylase, PDB entry 3ex6
  Ki: 220 µM (active)
protein: Mt orotidine 5'-monophosphate decarboxylase (OMPDC), PDB entry 3g1d
  Ki: 330 µM (active)
protein: orotidine 5'-monophosphate decarboxylase from P.falciparum, PDB entry 2za3
  Ki: 210 µM (active)

## CC(C)(C)OC(=O)N[C@H](C(=O)NO)c1ccc(-n2cccn2)cc1
protein: M1 family aminopeptidase A-M1, PDB entry 4r5t
  Ki: 0.8 µM (active)
protein: M17 leucyl aminopeptidase A-M17, PDB entry 4r6t
  Ki: 0.03 µM (active)
